Consider 14 molecules from PubChem BioAssay (NCATS).

Experiment [1] in a line: Primary qHTS for inhibitors of nuclear receptor binding SET domain protein 2 (NSD2) in an RCH-ACV wild type WT cells (2C) (AID 1645877; also: nearly all actives have a fitted effect of over 70% in size; also: potency is read from the fitted curve at half-maximal effect). (In general: qHTS replaces the single test concentration by a dilution series.)
Experiment [2] deals with Catechol O-methyltransferase (Homo sapiens) (UniProt P21964). As to the kind of experiment: Confirmatory Screen for Target Class Profiling of Small Molecule Inhibitors of Methyltransferases (AID 1745852; calls by dose curve; also: potency is read from the fitted curve at half-maximal effect). Particulars: MTase-Glo luminescence, SAH detection, recombinant enzyme; measured here: COMT max response; stronger effect = lower value.
Experiment [3] concerns the target Guanidinoacetate N-methyltransferase (Homo sapiens) (UniProt Q14353). Described as above. Particulars: activity change, negative = inhibition: at 57.3 µM (top of the series) unless noted.
Experiment [4] concerns the target Nicotinamide N-methyltransferase (Homo sapiens) (UniProt P40261). The description is as above. As to conditions: MTase-Glo luminescence, SAH detection, recombinant enzyme; measured here: NNMT max response; stronger effect = lower value.
The target of experiment [5] is Phenylethanolamine N-methyltransferase (Homo sapiens) (UniProt P11086). Described as above. As to conditions: MTase-Glo luminescence, SAH detection, recombinant enzyme; measured here: PNMT max response; stronger effect = lower value.
The target of experiment [6] is Luciferin 4-monooxygenase (Photinus pyralis) (UniProt P08659). As to the kind of experiment: Primary firefly luciferase (FLuc) qHTS assay for identification of artifact compounds. (AID 1845220). Also: nearly all actives have a fitted effect of over 60% in size.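 As to activity change, negative = inhibition: plate controls were DMSO vehicle for no effect and no enzyme for full effect.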 An outline of the steps:
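Titrated compounds were incubated 15 min at RT, protected from light, with luciferin and ATP at 10 uM; reaction started with 10 nM FLuc, luminescence imaged at 5 min, and concentration-response fitted by Hill equation.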

Experiment [7] concerns Nanoluciferase (engineered Oplophorus gracilirostris luciferase). As to the kind of experiment: Primary Nanoluciferase (NLuc) qHTS assay for identification of artifact compounds. (AID 1845222). Also: potency is read from the fitted curve at half-maximal effect.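 As to activity, negative = inhibition: NLuc secreted into diluted conditioned medium of S16 cells; 0% = DMSO and -100% = no enzyme.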 An outline of the steps:
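qHTS format, against NLuc in S16 cell-conditioned medium. Nano-Glo substrate 1:100 was added after 15 min at room temperature. Luminescence was taken after a further 5 min.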

Experiment [8] in a line: Primary redox qHTS assay for identification of artifact compounds. (AID 1845223).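 Also: 0% = DMSO and 100% = reference compound.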 In a few lines: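 Redox-cycling detection via DTT (250 uM final) oxidation coupled to Amplex Red (25 uM)/HRP (250 mU/mL) in HBSS. 15 min preincubation plus 30 min after DTT, room temperature. Ex/Em 525/598 nm; 4-parameter Hill fit against DMSO and 10 uM DA3003.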
The target of experiment [9] is Phospholipid hydroperoxide glutathione peroxidase GPX4 (Homo sapiens) (UniProt P36969). As to the kind of experiment: Primary qHTS Assay for Inhibitors of Recombinant Selenoprotein Glutathione Peroxidase 4 (GPX4) (AID 1845192). Also: nearly all actives have a fitted effect of over 65% in size. As to activity change, negative = inhibition: % is scaled to controls: 0 for no effect and ±100 for the full control effect. An outline of the steps: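 Steps: GPX4 plus compound, 30 min RT; add GR/GSH/NADPH master mix; start with cumene hydroperoxide; read 340/450 nm fluorescence at 0 and 15 min. Finals were 200 nM GPX4, 1 mM GSH, 0.5 mM CHP, 0.5 mM NADPH, 100 nM GR.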

The target of experiment [10] is Metallo-beta-lactamase type 2 (Klebsiella pneumoniae) (UniProt C7C422). Put plainly: qHTS to identify inhibitors of the New Delhi Metallo-beta-lactamase (NDM): assay validation screen against the NCATS LOPAC Collection (AID 1794843). Also: % is scaled to controls: 0 for no effect and ±100 for the full control effect. In a few lines:
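Absorbance at 485 nm from nitrocefin turnover (50 uM solution added), read at plateau, gives the read-out. Compounds in DMSO were incubated first with 2 nM final NDM-1 in pH 7.0 HEPES buffer containing 1 uM ZnSO4 and 0.01% Tween20.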

For experiment [11], the target named is Glutathione peroxidase 1 (Homo sapiens) (UniProt P07203). Put plainly: Primary qHTS Assay for Inhibitors of Recombinant Selenoprotein Glutathione Peroxidase 1 (GPX1) (AID 1845191). Also: nearly all actives have a fitted effect of over 65% in size. As to activity, negative = inhibition: % is scaled to controls: 0 for no effect and ±100 for the full control effect. In a few lines: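 GR-coupled readout: NADPH consumption tracked by fluorescence, ex 340/em 450 nm, at t=0 and after 15 min at RT. Final mix 10 nM GPX1, 1 mM GSH, 0.5 mM CHP, 0.5 mM NADPH, 100 nM GR, 0.01% BSA, following 30 min enzyme–compound preincubation.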

A short description of experiment [12]: Primary fluorescence-based thiol-reactive (MSTI) qHTS assay for identification of artifact compounds. (AID 1845221). Also: nearly all actives have a fitted effect of over 65% in size. Also: potency is read from the fitted curve at half-maximal effect.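 As to activity change, negative = thiol reactive: thiol-reactive compounds lower the probe fluorescence signal.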 An outline of the steps:
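qHTS titration of compound; 4 uM MSTI, PBS pH 7.4, 2% DMSO; 1 h RT, dark; fluorescence 525/598 nm; normalized to Acetyl-MSTI and MSTI; 4-parameter Hill fit.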

Experiment [13] is described as follows: NCATS anti-infectives library activity on HEK293 viability as a counter-qHTS vs the C. elegans viability qHTS (AID 1745854). Also: % is scaled to controls: 0 for no effect and ±100 for the full control effect. In a few lines:
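CellTiter-Glo luminescence, read on a CCD imager, scored viability of HEK293 cells after 24 hr compound exposure at 37C. Library tested in several concentrations, 1:5 steps, up to 41.7 uM; digitonin served as control.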

The nature of experiment [14]: Viability counterscreen for antagonist of constitutive androstane receptor (CAR) against the NCATS DSHEA and TCM libraries (AID 1794837).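 Also: compound exposure lasted 24 h before viability reading; 0% is about no effect.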 In a few lines:
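Counterscreen performed in a 1536-well qHTS format using HepG2-CYP2B6-hCAR cells; samples titrated in the presence of 48 uM CITCO, with viability measured fluorometrically (405/540 nm) after 24 h.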
On the technique in general: The purpose of a counterscreen is to sort out artefacts and off-target activity.

Experiment [15] in a line: Viability counterscreen for agonist of constitutive androstane receptor (CAR) against the NCATS DSHEA and TCM libraries (AID 1794838).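 Also: cells exposed to compound for 24 h; 0% is about no effect.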 In a few lines: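 Multiplexed counterscreen: after 24 h compound exposure with 0.75 uM PK11195, HepG2-CYP2B6-hCAR viability was quantified fluorimetrically (CellTiter-Fluor, 405/540 nm) prior to the ONE-Glo luciferase read.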
In experiment [16] the target is Nuclear receptor subfamily 1 group I member 3 (Homo sapiens) (UniProt Q14994). As to the kind of experiment: Primary qHTS for agonist of constitutive androstane receptor (CAR) against the NCATS DSHEA and TCM libraries (AID 1794839).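 Also: HepG2 cells expressing human CAR with a CYP2B6 reporter plus PK11195 antagonist; luciferase reporter luminescence read with ONE-Glo; 0% is about no effect.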 An outline of the steps: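 Concentration–response screen in HepG2-CYP2B6-hCAR cells under 0.75 µM PK11195; 24 h exposure; luminescent reporter signal with multiplexed fluorescent viability.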

Experiment [17] can be described thus: HepG2 viability counterscreen (readout 2: ATP content) against the NCATS DSHEA and TCM libraries (AID 1794840).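 Also: HepG2 cells exposed to substances for about 24 h; 0% is about no effect.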 In a few lines:
(§1)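 After HepG2 cells attach for ~4 h, substances are added and incubated ~24 h at 37C, 5% CO2. GF-AFC fluorescence then CellTiter-Glo luminescence give protease and ATP readouts.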

Experiment [18] in a line: HepG2 viability counterscreen (readout 1: protease activity) against the NCATS DSHEA and TCM libraries (AID 1794841).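 Also: cells exposed to compounds for about 24 h before the protease read; 0% is about no effect.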 In a few lines:
as §1

Experiment [19] has as its target Cytochrome P450 3A4 (Homo sapiens) (UniProt P08684). As to the kind of experiment: qHTS for inhibitors of CYP3A4 against the NCATS DSHEA and TCM libraries (AID 1919971).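 Also: % is scaled to controls: 0 for no effect and ±100 for the full control effect; inhibition lowers luminescence from luciferin made by CYP3A4.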 An outline of the steps: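 Substances were tested against enzyme with a pro-luciferin substrate; minus-enzyme wells served as background. After NADPH-initiated oxidation (30-45 min, RT), light was generated with P450-Glo reagent.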

Where “and” joins values, the source holds several entries; their conditions need not be identical. Identical values can stand only once. Results filed as inconclusive are left out. Calls of active or inactive are those of the source. Unless noted, calls follow the shape of the dose curve; as a rule, active = well fitted curve in the direction sought with a large enough effect; inconclusive = small, poorly fitted or top-dose-only effect, or another doubt; inactive = no such curve, though single readings can be large; an effect the other way counts as inactive or inconclusive.

Phospholipid hydroperoxide glutathione peroxidase GPX4 (Homo sapiens), sequence (P36969 whole entry, looked up): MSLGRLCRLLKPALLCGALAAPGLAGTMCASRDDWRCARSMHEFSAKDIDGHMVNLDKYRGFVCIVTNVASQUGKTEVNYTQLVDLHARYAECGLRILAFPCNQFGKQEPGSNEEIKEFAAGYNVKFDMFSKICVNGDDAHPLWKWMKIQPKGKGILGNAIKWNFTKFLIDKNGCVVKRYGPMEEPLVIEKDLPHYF
Nicotinamide N-methyltransferase (Homo sapiens), sequence (P40261 whole entry, looked up): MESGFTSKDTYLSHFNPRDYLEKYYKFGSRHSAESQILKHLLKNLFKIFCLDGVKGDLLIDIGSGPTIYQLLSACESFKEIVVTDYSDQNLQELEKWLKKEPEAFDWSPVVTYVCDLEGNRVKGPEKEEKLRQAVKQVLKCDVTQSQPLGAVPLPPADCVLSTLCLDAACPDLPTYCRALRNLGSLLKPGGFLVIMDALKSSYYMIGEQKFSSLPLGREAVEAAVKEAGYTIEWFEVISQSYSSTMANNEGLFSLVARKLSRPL
Catechol O-methyltransferase (Homo sapiens), sequence (P21964 whole entry, looked up): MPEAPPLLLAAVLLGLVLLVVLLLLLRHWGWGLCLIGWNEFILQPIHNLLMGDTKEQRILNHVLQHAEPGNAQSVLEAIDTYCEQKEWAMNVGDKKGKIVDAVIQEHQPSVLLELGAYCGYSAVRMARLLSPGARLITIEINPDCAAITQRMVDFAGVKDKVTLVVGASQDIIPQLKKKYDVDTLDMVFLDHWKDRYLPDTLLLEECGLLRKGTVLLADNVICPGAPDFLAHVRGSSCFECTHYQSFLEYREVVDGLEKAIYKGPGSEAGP
Glutathione peroxidase 1 (Homo sapiens), sequence (P07203 whole entry, looked up): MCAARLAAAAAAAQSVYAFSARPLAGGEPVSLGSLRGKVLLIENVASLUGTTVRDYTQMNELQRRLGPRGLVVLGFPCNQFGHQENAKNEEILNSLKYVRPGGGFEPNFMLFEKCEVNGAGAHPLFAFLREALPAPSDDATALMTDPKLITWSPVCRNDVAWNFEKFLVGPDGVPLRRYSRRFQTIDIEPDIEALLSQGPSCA
Phenylethanolamine N-methyltransferase (Homo sapiens), sequence (P11086 whole entry, looked up): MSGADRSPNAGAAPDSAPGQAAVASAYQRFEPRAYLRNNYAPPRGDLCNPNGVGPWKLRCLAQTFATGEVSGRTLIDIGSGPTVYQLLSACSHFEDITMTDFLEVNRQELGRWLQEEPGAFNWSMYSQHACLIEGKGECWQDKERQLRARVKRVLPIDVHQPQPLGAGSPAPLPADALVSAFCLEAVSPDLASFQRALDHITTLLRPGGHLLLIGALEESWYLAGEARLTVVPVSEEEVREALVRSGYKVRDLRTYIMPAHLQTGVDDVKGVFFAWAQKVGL
Nuclear receptor subfamily 1 group I member 3 (Homo sapiens), sequence (Q14994 whole entry, looked up): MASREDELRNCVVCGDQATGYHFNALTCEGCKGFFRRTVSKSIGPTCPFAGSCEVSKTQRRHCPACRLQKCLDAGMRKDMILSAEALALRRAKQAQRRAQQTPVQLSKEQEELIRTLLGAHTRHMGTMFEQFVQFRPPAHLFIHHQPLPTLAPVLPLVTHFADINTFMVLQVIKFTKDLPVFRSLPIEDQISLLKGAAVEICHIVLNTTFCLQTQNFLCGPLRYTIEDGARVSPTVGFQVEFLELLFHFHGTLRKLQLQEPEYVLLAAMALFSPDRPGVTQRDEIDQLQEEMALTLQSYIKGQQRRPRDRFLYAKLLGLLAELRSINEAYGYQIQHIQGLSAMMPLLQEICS
Cytochrome P450 3A4 (Homo sapiens), sequence (P08684 whole entry, looked up): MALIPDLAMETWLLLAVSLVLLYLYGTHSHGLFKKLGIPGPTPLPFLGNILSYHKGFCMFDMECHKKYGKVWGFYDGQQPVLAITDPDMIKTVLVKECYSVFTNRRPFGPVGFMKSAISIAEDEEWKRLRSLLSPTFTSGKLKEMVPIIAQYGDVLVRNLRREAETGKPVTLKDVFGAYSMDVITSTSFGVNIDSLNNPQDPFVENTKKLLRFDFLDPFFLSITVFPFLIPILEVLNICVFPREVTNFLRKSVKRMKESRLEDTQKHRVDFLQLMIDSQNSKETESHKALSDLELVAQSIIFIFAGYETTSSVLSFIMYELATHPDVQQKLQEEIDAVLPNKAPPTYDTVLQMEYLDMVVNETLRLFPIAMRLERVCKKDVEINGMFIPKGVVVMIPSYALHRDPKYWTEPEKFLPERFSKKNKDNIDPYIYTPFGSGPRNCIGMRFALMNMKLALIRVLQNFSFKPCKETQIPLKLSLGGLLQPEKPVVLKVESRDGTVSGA
Metallo-beta-lactamase type 2 (Klebsiella pneumoniae), sequence (C7C422 whole entry, looked up): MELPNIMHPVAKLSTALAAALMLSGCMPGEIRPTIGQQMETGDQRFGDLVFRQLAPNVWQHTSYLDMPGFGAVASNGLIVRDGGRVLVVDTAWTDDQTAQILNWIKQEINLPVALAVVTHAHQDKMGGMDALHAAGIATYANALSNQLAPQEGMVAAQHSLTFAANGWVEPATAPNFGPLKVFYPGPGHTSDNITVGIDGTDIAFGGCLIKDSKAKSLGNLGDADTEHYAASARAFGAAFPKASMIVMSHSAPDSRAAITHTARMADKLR

As to `CCCNc1ccc2ncc(-c3ccc4[nH]ncc4c3)n2n1`, the Potency in [1] was 0.0916 µM (active); in experiment [3], 8.57 µM (active). For the same molecule, the figures for the activity in [2], in [4] and in [5] were -53.8%, -46% and -45.4%, respectively. In addition, the Potency result in experiment [6], in experiment [7] and in experiment [8] was “inactive” each time.

`N#Cc1ccc(-c2cnc3[nH]cc(NC(=O)c4cccnc4)c3c2)cc1`: the Potency in experiment [1] was 5.15 µM (active). Further, the results for the activity in experiment [2], in experiment [4] and in [5] were 1.05%, 2.51% and -6.92%, respectively. For the same molecule, the Potency result in experiment [3], in experiment [9], in experiment [6], in experiment [7] and in experiment [8] was “inactive” each time.

For the molecule `CC[C@]1(O)CC2CN(CCc3c([nH]c4ccccc34)[C@@](C(=O)OC)(c3cc4c(cc3OC)N(C)[C@H]3[C@@](O)(C(=O)OC)[C@H](OC(C)=O)[C@]5(CC)C=CCN6CC[C@]43[C@@H]65)C2)C1` (stereo not given in full), the Potency in experiment [1] is 45.9 nM (active) and 372 nM (active). For the same molecule, the outcome in experiment [10] is “inactive”. Besides, the Potency entry in experiment [11], in [9], in experiment [6], in experiment [12] and in experiment [7] was “inactive” in each case.

On to `CC(C)C[C@H](CC(=O)NO)C(=O)N[C@@H](Cc1ccc2ccccc2c1)C(=O)N[C@@H](C)C(=O)NCCN`, for which the Potency entry in experiment [1], in [13], in experiment [11], in [9], in experiment [6] and in experiment [12] was “inactive” throughout. Further, the Potency entry in [7] and in [8] was “inactive” throughout.

As for `CN[C@H](CC(C)C)C(=O)N[C@H]1C(=O)N[C@@H](CC(N)=O)C(=O)N[C@H]2C(=O)N[C@H]3C(=O)N[C@H](C(=O)N[C@H](C(=O)O)c4cc(O)cc(O)c4-c4cc3ccc4O)[C@H](O[C@H]3C[C@](C)(N)[C@@H](O)[C@H](C)O3)c3ccc(c(Cl)c3)Oc3cc2cc(c3O[C@@H]2O[C@H](CO)[C@@H](O)[C@H](O)[C@H]2O[C@H]2C[C@](C)(NCc3ccc(-c4ccc(Cl)cc4)cc3)[C@@H](O)[C@H](C)O2)Oc2ccc(cc2Cl)[C@H]1O`, the Potency result in [1], in experiment [13], in experiment [11], in experiment [9], in experiment [12] and in [7] was “inactive” each time. The Potency entry in experiment [8] was “inactive”.

Regarding `CC(C)C(NC(=O)c1ccc2ccccc2n1)C(=O)NC(CC(=O)O)C(=O)COc1c(F)cccc1F` (stereo not given), the Potency entry in experiment [1], in experiment [13], in experiment [11], in experiment [9], in experiment [6] and in [12] was “inactive” each time.

`C=CC(=O)Nc1cccc(CN2C(=O)N(c3c(Cl)c(OC)cc(OC)c3Cl)Cc3cnc(NCCCCN(CC)CC)nc32)c1`: in experiment [1], the Potency is 2.58 µM (active). The Potency result in experiment [11], in experiment [9], in [6], in experiment [12] and in experiment [7] was “inactive” in each case.

In the case of `Cc1cc(Nc2ccc(NC(=O)c3ccc(Nc4ccnc5ccccc45)cc3)cc2)nc(N)n1`, the Potency is 0.817 µM (active) in [1] and 30.4 µM (active) in experiment [3]. For the same molecule, the values for the activity in [2], in [4] and in experiment [5] were -15.9%, -17.6% and -11.7%, respectively. Further, the Potency entry in experiment [9], in experiment [6], in experiment [7] and in experiment [8] was “inactive” throughout.

Turning to `CS(=O)(=O)c1ccc(-c2nnc(/C=C/c3nnc(-c4ccc(C#N)cc4)o3)n2-c2ccccc2Cl)nc1`, the Potency entry in [1], in experiment [13], in [6], in [12] and in [8] was “inactive” in each case. The Potency in [7] was 12 µM (active).

As for `CC1CC[C@]2(C(=O)O)CC[C@]3(C(=O)O)C(=CCC4[C@@]5(C)CC[C@H](OC6OC(C)C(O)C(OC7OC(CO)C(O)C(O)C7O)C6O)C(C)(C)C5CC[C@]43C)C2C1C` (stereo not given in full), the Potency entry in experiment [1], in experiment [11], in [9], in experiment [6], in experiment [7] and in experiment [8] was “inactive” in each case. For the same molecule, the outcome in experiment [14], in experiment [15], in [16], in experiment [17], in [18] and in experiment [19] was “inactive” throughout.

Turning to `CC(C)[C@@](C)(O)[C@@H]1CN(c2nc(-c3[nH]nc4ncccc34)c(F)cc2Cl)CCN1`, the Potency in experiment [1] is 4.59 µM (active); in experiment [3] it was 27.1 µM (active). Besides, the activity in [2] was -69%; in [4] it was -56.9%; in experiment [5], -65.1%. The Potency entry in [9], in [6], in experiment [7] and in experiment [8] was “inactive” throughout.

With `CC(C)(O[C@@H]1O[C@H](CO)[C@@H](O)[C@H](O)[C@H]1O)C(OC(=O)/C=C\c1ccc(O)cc1)C(=O)OCc1ccc(O[C@@H]2O[C@H](CO)[C@@H](O)[C@H](O)[C@H]2O)cc1` (stereo not given in full), the Potency result in experiment [1], in experiment [11], in experiment [9], in [6], in experiment [12] and in experiment [7] was “inactive” each time.

Turning to `C=C(C(=O)O)C1CCC2(C)CCC(O)C(=C)C2C1` (stereo not given), the Potency result in experiment [1], in [11], in experiment [9], in [6] and in experiment [7] was “inactive” throughout. Besides, in experiment [12], the Potency is 13.4 µM (active).

As for `C[C@@H]1O[C@@H](O[C@H]2[C@H](O)[C@@H](O[C@@H]3O[C@H](CO)[C@@H](O)[C@H](O[C@@H]4O[C@H](CO)[C@@H](O)[C@H](O)[C@H]4O)[C@H]3O)[C@H](O[C@H]3CC[C@@]4(C)C(=CC[C@@H]5C4CC[C@@]4(C)C5C[C@@H]5OC6(CC[C@@](C)(CO[C@@H]7O[C@H](CO)[C@@H](O)[C@H](O)[C@H]7O)O6)[C@@H](C)[C@@H]54)C3)O[C@@H]2CO)[C@H](O)[C@H](O)[C@H]1OC1OC(CO)C(O)C(O)C1O` (stereo not given in full), the outcome in experiment [1] is “inactive [at 9.23 µM]”; in [9], “inactive [at 9.73 µM]”. For the same molecule, the figures for the activity, negative = inhibition in experiment [11] and in experiment [7] were 1.32% [at 9.52 µM] (inactive) and 1.98% [at 11.6 µM] (inactive), respectively. The activity change, negative = inhibition in [6] is 2.07% [at 11.6 µM] (inactive). Moreover, the activity change, negative = thiol reactive in [12] is 23.9% [at 11.5 µM] (inactive).
